Data on 25 compounds can be found in PubChem BioAssay.

One may read the inhibition as the drop in the measured response relative to a control, in per cent.

The target in assay [1] is Nuclear receptor coactivator 3 (Homo sapiens) (UniProt Q9Y6Q9). The experiment in a line: NCOA3 GAL4-fusion reporter inhibition – cell-based, luminescence, quadruplicate, confirmation (AID 588792;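 active means mean inhibition over 43.08%, the solvent-only control mean plus 3 SD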;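 further: 0% = DMSO treated cells and 100% = gossypol at 36 µM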). As to conditions: HEK293 GAL4-SRC3 luciferase reporter, at 3.6 µM, active compounds read high.
Sequence of Nuclear receptor coactivator 3 (Homo sapiens) (Q9Y6Q9 whole entry, looked up, the tested form may be a part): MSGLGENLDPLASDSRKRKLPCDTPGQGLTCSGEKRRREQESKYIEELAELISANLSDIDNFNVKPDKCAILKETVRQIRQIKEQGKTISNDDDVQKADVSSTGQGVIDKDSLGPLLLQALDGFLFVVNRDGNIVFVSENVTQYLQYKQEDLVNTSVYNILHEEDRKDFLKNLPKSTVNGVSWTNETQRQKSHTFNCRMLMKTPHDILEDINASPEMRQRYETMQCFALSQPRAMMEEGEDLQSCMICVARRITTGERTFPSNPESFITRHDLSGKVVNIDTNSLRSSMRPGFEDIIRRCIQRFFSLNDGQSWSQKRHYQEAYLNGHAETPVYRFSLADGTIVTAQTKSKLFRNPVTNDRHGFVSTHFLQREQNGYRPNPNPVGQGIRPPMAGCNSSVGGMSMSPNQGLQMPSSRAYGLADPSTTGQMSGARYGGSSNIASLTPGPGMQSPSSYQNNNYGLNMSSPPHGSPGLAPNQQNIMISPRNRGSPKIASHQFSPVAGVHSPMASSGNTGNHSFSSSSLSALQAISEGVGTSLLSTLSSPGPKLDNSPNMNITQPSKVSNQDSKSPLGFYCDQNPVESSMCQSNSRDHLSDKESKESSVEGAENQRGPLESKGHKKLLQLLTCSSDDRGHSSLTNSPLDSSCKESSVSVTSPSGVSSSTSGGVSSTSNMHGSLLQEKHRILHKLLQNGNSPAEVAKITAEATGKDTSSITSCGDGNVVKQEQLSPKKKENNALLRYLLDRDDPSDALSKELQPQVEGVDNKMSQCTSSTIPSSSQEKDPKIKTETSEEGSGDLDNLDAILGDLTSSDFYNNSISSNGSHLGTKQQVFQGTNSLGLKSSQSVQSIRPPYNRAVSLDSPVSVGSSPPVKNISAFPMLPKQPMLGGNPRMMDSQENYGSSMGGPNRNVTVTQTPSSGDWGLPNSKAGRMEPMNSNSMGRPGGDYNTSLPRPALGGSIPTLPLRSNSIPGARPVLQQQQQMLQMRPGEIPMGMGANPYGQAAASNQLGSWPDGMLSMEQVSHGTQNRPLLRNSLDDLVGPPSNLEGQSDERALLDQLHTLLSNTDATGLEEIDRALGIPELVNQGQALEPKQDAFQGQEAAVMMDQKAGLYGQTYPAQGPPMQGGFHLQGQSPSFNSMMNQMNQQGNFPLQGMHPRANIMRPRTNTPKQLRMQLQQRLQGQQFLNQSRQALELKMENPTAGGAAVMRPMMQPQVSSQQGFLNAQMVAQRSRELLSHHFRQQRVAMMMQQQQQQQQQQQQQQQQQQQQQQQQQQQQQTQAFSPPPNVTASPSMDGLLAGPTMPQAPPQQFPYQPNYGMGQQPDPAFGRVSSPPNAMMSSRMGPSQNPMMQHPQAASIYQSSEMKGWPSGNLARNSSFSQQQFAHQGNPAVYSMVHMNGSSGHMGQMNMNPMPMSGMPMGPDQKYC
Assay [2] concerns transactivating tegument protein VP16 (Human herpesvirus 1), Gal4-VP16 luciferase reporter. The experiment in a line: repression of VP16-driven luciferase reporter – cell-based, luminescence, high throughput, counter-screen for SRC3 inhibitor project (AID 588794; in the data active means inhibition above about 30%). The settings on record: mammalian cells, at 3.6 µM, active compounds read high.
For assay [3], the target named is Nuclear receptor coactivator 1 (Homo sapiens) (UniProt Q15788). Description: NCOA1 GAL4-fusion reporter inhibition – cell-based, luminescence, quadruplicate, confirmation (AID 588820;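 active means mean inhibition above 46.68%, the untreated control wells mean plus 3 SD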;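 further: 0% = DMSO wells and 100% = gossypol 36 µM treated wells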). As to conditions: HEK293 GAL4-SRC1 luciferase reporter, at 3.6 µM, active compounds read high. In general terms: A reporter such as luciferase makes a cellular process visible.
Sequence of Nuclear receptor coactivator 1 (Homo sapiens) (Q15788 whole entry, looked up, the tested form may be a part): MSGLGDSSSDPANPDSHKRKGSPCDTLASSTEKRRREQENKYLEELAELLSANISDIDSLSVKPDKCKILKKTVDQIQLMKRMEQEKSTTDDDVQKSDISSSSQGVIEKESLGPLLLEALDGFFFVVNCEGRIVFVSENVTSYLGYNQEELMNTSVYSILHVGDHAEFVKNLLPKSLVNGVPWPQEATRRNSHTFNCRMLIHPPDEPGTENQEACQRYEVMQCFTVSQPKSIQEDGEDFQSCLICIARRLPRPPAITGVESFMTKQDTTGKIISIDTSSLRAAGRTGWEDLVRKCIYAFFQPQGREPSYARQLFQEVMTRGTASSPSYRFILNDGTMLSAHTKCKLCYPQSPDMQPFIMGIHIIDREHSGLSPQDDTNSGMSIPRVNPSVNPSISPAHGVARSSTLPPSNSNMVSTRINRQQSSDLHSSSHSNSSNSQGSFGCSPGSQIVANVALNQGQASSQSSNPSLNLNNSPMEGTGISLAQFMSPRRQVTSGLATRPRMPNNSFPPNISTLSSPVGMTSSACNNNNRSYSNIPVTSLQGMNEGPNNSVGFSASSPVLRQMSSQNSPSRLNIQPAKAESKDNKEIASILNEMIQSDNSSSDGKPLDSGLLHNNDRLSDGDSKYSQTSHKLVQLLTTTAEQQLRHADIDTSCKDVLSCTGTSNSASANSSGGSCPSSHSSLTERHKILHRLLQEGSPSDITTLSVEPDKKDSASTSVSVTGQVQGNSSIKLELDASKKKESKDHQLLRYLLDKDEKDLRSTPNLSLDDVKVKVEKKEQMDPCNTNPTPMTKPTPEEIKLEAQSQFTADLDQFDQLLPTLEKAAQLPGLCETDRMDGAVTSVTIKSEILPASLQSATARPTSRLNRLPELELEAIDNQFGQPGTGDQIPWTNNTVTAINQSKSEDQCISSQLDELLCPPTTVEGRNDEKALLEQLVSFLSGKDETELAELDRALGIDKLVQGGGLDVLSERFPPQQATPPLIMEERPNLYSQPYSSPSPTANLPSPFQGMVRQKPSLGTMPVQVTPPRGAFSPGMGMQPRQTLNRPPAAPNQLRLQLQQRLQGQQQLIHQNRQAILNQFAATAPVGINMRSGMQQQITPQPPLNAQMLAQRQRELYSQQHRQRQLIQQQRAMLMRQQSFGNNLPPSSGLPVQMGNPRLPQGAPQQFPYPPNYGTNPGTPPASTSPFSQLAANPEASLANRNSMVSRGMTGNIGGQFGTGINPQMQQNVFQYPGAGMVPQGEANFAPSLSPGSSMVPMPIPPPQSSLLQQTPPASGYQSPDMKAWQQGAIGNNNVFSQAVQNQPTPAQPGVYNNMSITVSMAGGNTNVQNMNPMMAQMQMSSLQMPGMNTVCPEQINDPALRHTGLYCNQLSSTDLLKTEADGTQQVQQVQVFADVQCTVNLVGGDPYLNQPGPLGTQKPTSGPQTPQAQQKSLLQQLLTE
Assay [4] is described as follows: repression of VP16-driven luciferase reporter – cell-based, luminescence, high throughput, counter-screen for SRC1 inhibitor project (AID 588824). The settings on record: cell-based VP16 transactivation luciferase luminescence; at 3.6 µM; active compounds read high.

Unmarked numbers belong to inactive results. Calls of active or inactive are those of the source. Unless noted, no stated cut-off is given here; in the data, active means inhibition above about 25%; inactive means the rest.

As to `CC(=O)c1c(C)n(-c2ccccc2)c2ccc(O)cc12`, the inhibition was 50.6% (active) in assay [1], 41.6% (active) in assay [2], 44.7% in assay [3] and 37.9% (active) in assay [4].
`O=[N+]([O-])c1ccc(Oc2ccc(F)cc2)c2ccncc12`: the inhibition in assay [1] was 46.8% (active); in assay [2], 36% (active); in assay [3], 47.6% (active); in assay [4], 35.4% (active).
The like results for `Cc1ccc(NC(=O)NC2CC(=O)N(c3ccc4c(c3)OCCO4)C2)cc1C` (stereo not given) were, in that order, 41.9%, 33.8% (active), 46% and 20.9%.
In the case of `Cc1cc(C)nc(/N=C(\N)Nc2ccc(-c3ccccc3)cc2)n1`, the inhibition in assay [1] was 9.37%; in assay [2], 33.3% (active); in assay [3] it was 21.7%; in assay [4], 30.1% (active).
Taken in the same sequence, the figures for `CC(=O)N(C(C)=O)c1ncc2c([nH]c3ccccc32)c1C#N` were 47.9% (active), 30.6% (active), 48.5% (active) and 26.8% (active).
In the case of `O=C(CCc1ccccc1)NC(c1cccs1)c1cc(Cl)c2cccnc2c1O` (stereo not given), the inhibition was 55.5% (active) in assay [1], 42% (active) in assay [2], 45% in assay [3] and 45.9% (active) in assay [4].
The like results for `COc1ccccc1N(C(=O)CCl)c1cn(C(C)=O)c2ccccc12` were, in that order, 52.2% (active), 27%, 27.2% and 18.7%.
For `CC(=O)Nc1ccc(S(=O)(=O)c2ccnc3cc(Cl)ccc23)cc1`, the inhibition in assay [1] is 52.9% (active); in assay [2] it was 44.1% (active); in assay [3], 47% (active); in assay [4], 39.2% (active).
With `Cc1ccc2nc(NNC(=O)c3ccc(S(=O)(=O)N4CCc5ccccc5C4)cc3)sc2c1`, the inhibition in assay [1] is 41.8%; in assay [2], 46.4% (active); in assay [3], 45%; in assay [4], 50% (active).
The like results for `OCCNc1c2ccccc2nc2ccccc12` were, in that order, 4.16%, 40.4% (active), 5.64% and 42.2% (active).
Regarding `COc1ccc2cc3c(N)nn(C(=O)c4ccc(F)cc4)c3nc2c1`, the inhibition is 69.8% (active) in assay [1], 36.1% (active) in assay [2], 56.7% (active) in assay [3] and 36.3% (active) in assay [4].
Taken in the same sequence, the figures for `NC(=S)NN=Cc1nccc2c(N)cccc12` were 72.3% (active), 17.2%, 47.8% (active) and 8.49%.
Taken in the same sequence, the figures for `CCCOc1ccc(/C=N/Nc2ccccc2[N+](=O)[O-])c(O)c1` were 27.7%, 5%, -59.5% and -39.9%.
As to `Cc1nn(-c2ccccc2)c(Cl)c1C(=O)N1CCN(c2ncnc3c2cnn3-c2ccccc2)CC1`, the inhibition was 25.8% in assay [1], 31.4% (active) in assay [2], 4.61% in assay [3] and 44.9% (active) in assay [4].
Taken in the same sequence, the figures for `O=C(Nc1cccc(Cl)c1)Nc1nnc(-c2ccncc2)s1` were 40.1%, 31.9% (active), 28.5% and 23.7%.
As to `CC(C)(C)NC(=O)CSc1nc2ccc(NC(=O)CSc3nnnn3Cc3ccccc3)cc2s1`, the inhibition in assay [1] is 0.03%; in assay [2], 28.7%; in assay [3], 3.45%; in assay [4], 26.4% (active).
The like results for `Cc1c(-c2ccccc2)oc2c(C(=O)N3CCN(c4ccc([N+](=O)[O-])cc4)CC3)cccc2c1=O` were, in that order, 54.4% (active), 32.5% (active), 45.9% and 27.3% (active).
The like results for `O=C(Nc1scc(-c2ccc(Br)cc2)c1C(=O)O)c1ccccc1F` were, in that order, 10.7%, 15.8%, -17.2% and 10.7%.
For the compound `O=C(Nc1c(-c2ccccc2)[nH][nH]c1=O)c1cccc(C(F)(F)F)c1`, the inhibition in assay [1] is 15.3%; in assay [2] it was 6.35%; in assay [3], 22%; in assay [4] it was 0.94%.
Consider `Cc1cccc(/C=N/Nc2ccc3ccccc3n2)c1`, for which the inhibition in assay [1] is 16.1%; in assay [2], -21.2%; in assay [3] it was -80.5%; in assay [4] it was -55%.
The like results for `CCOC(=O)C(=Cc1ccccc1)C(=O)c1ccccc1` were, in that order, 21.3%, 33.6% (active), 10.6% and 28.7% (active).
The like results for `CCOC(=O)c1ccccc1OC(=O)NNc1ccccc1` were, in that order, 15.6%, 46.1% (active), 11.2% and 38.8% (active).
As for `COc1ccc(-c2cnc(N)nc2-c2ccc(OC)cc2O)cc1`, the inhibition is 22.5% in assay [1], 13.7% in assay [2], 29.7% in assay [3] and 18.4% in assay [4].
The like results for `O=c1[nH]cc(F)c(=O)[nH]1` were, in that order, 14.7%, 31% (active), 8.56% and 22.3%.
With `O=C(Nc1ccc(S(=O)(=O)N2CCCCC2)cc1)c1ccc(CN2CCOCC2)cc1`, the inhibition is 15.9% in assay [1], 46% (active) in assay [2], -6% in assay [3] and 47.1% (active) in assay [4].
